Laboratory results from PubChem BioAssay (NCATS).
Records with an inconclusive call do not appear. A number with no mark means an inactive call. The call rests on the fitted dose curve.

Experiment: qHTS for inhibitors of Rabies Virus screened against the NCATS CANVASS Library (AID 1347402); further: 0% is about no effect
Conditions: Rabies virus infection cell assay; series mostly up to 45.9 µM; activity change, negative = inhibition: at the top concentration

With C/C=C/C=C/C1(O)C2C=C3C(=O)CC45C(=O)C(O)=C(C)C(=O)C4C1C1(C(=O)C(O)=C(C)C(=O)C351)C2C (stereo not drawn) as the molecule, how does the “activity change, negative = inhibition” value read?
The value was 1.29%.

For C=C1C[C@@]23C=CC(=O)[C@@](C)(CCCC(C)C(=O)O)[C@@H]2C[C@@H]1CC3 (stereo partly drawn), which “activity change, negative = inhibition” value is on record?
The value was -9.66%.

Which “activity change, negative = inhibition” value does the source give for CCCCCCCCC[C@@H]1C[C@@H]2CC[C@H]3[C@@H](C(=O)OCCCCN=C(N)N)[C@@H](C)N=C(N1)N23 here?
Its value is -28.8% [at 27.4 µM].
